Reference: PubChem BioAssay AID1159580 (chemical genetic matrix, 2015)
In all, about 5,500 compounds went through this assay and about 2,000 (36%) were called active. Inconclusive results (about 18%) are left out. No stated cut-off is given here; in the data, active means normalized growth mostly below about 0.91 (no sharp cut-off); inconclusive means no clear call, values can overlap the other calls; inactive means mostly above about 0.92. The list shows a part of the results.

Assay: chemical genetic growth profiling, strain panel (AID 1159580);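 further: tested at 20 µM; growth read once vehicle control cultures reached saturation at 30 °C; 1 = growth at the plate median or of vehicle wells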
Conditions: growth OD

Measured: normalized growth

CC1(C)O[C@@H]2CC3C4C[C@H](F)C5=CC(=O)C=CC5(C)C4C(O)CC3(C)[C@]2(C(=O)CO)O1 (some centres undefined)
inactive: S. cerevisiae deletion strains, locus YKL009W, strain mrt4, stronger effect = lower value 0.996 | S. cerevisiae deletion strains, locus YKL068W, stronger effect = lower value 0.992 | S. cerevisiae deletion strains, locus YKL085W, strain MDH1 (second series), stronger effect = lower value 1.01 | S. cerevisiae deletion strains, locus YKL085W, strain MDH1, stronger effect = lower value 1.01 | S. cerevisiae deletion strains, locus YKL160W, strain elf1, stronger effect = lower value 0.967 | S. cerevisiae deletion strains, locus YKL190W, strain CNB1, stronger effect = lower value 1.01 | S. cerevisiae deletion strains, locus YKR001C, strain vps1, stronger effect = lower value 1.01 | S. cerevisiae deletion strains, locus YKR026C, strain gcn3, stronger effect = lower value 0.988 | S. cerevisiae deletion strains, locus YKR091W, strain srl3, stronger effect = lower value 0.985 | S. cerevisiae deletion strains, locus YLL001W, strain dnm1, stronger effect = lower value 0.978 | S. cerevisiae deletion strains, locus YLL026W, stronger effect = lower value 1.02 | S. cerevisiae deletion strains, locus YLL041C, strain sdh2, stronger effect = lower value 0.981 | S. cerevisiae deletion strains, locus YLR027C, strain aat2, stronger effect = lower value 0.992 | S. cerevisiae deletion strains, locus YLR039C, strain RIC1, stronger effect = lower value 0.995 | S. cerevisiae deletion strains, locus YLR058C, strain SHM2, stronger effect = lower value 1.02 | S. cerevisiae deletion strains, locus YLR102C, strain apc9, stronger effect = lower value 0.981 | S. cerevisiae deletion strains, locus YLR113W, strain HOG1, stronger effect = lower value 1.04 | S. cerevisiae deletion strains, locus YLR221C, strain rsa3, stronger effect = lower value 1.02 | S. cerevisiae deletion strains, locus YLR258W, strain gsy2, stronger effect = lower value 0.984 | S. cerevisiae deletion strains, locus YLR262C, strain YPT6 (second series), stronger effect = lower value 0.969 | S. cerevisiae deletion strains, locus YLR262C, strain YPT6, stronger effect = lower value 1 | S. cerevisiae deletion strains, locus YLR268W, strain sec22, stronger effect = lower value 1.01 | S. cerevisiae deletion strains, locus YLR320W, strain mms22, stronger effect = lower value 0.981 | S. cerevisiae deletion strains, locus YLR330W, strain CHS5, stronger effect = lower value 1.02 | S. cerevisiae deletion strains, locus YLR342W, strain FKS1 (second series), stronger effect = lower value 1 | S. cerevisiae deletion strains, locus YLR342W, strain FKS1, stronger effect = lower value 0.978 | S. cerevisiae deletion strains, locus YLR357W, strain rsc2, stronger effect = lower value 0.933 | S. cerevisiae deletion strains, locus YLR370C, strain arc18, stronger effect = lower value 0.981 | S. cerevisiae deletion strains, locus YLR371W, strain rom2, stronger effect = lower value 0.988 | S. cerevisiae deletion strains, locus YLR384C, strain iki3, stronger effect = lower value 0.992 | S. cerevisiae deletion strains, locus YLR418C, strain cdc73, stronger effect = lower value 0.977 | S. cerevisiae deletion strains, locus YML016C, strain PPZ1, stronger effect = lower value 1.02 | S. cerevisiae deletion strains, locus YML032C, strain rad52, stronger effect = lower value 0.979 | S. cerevisiae deletion strains, locus YML120C, strain ndi1, stronger effect = lower value 1 | S. cerevisiae deletion strains, locus YML124C, strain tub3, stronger effect = lower value 0.992 | S. cerevisiae deletion strains, locus YMR058W, strain fet3, stronger effect = lower value 1.01 | S. cerevisiae deletion strains, locus YMR078C, strain ctf18, stronger effect = lower value 1 | S. cerevisiae deletion strains, locus YMR125W, strain sto1, stronger effect = lower value 0.979 | S. cerevisiae deletion strains, locus YMR129W, stronger effect = lower value 1.01 | S. cerevisiae deletion strains, locus YMR205C, strain PFK2, stronger effect = lower value 0.981 | S. cerevisiae deletion strains, locus YMR223W, strain ubp8, stronger effect = lower value 0.996 | S. cerevisiae deletion strains, locus YMR231W, strain pep5, stronger effect = lower value 0.978 | S. cerevisiae deletion strains, locus YMR263W, strain SAP30, stronger effect = lower value 1.02 | S. cerevisiae deletion strains, locus YMR307W, strain GAS1, stronger effect = lower value 1.07 | S. cerevisiae deletion strains, locus YNL067W, strain RPL9B, stronger effect = lower value 1.03 | S. cerevisiae deletion strains, locus YNL071W, strain lat1, stronger effect = lower value 0.987 | S. cerevisiae deletion strains, locus YNL153C, strain GIM3, stronger effect = lower value 1.03 | S. cerevisiae deletion strains, locus YNL183C, strain NPR1, stronger effect = lower value 0.953 | S. cerevisiae deletion strains, locus YNL209W, strain ssb2, stronger effect = lower value 0.974 | S. cerevisiae deletion strains, locus YNL233W, strain BNI4, stronger effect = lower value 1.02 | S. cerevisiae deletion strains, locus YNL248C, strain rpa49, stronger effect = lower value 0.927 | S. cerevisiae deletion strains, locus YNL250W, strain rad50, stronger effect = lower value 0.993 | S. cerevisiae deletion strains, locus YNL271C, strain bni1, stronger effect = lower value 0.97 | S. cerevisiae deletion strains, locus YNL298W, strain CLA4, stronger effect = lower value 0.988 | S. cerevisiae deletion strains, locus YNL307C, strain MCK1, stronger effect = lower value 0.98 | S. cerevisiae deletion strains, locus YNL322C, strain KRE1 (second series), stronger effect = lower value 0.963 | S. cerevisiae deletion strains, locus YNL322C, strain KRE1, stronger effect = lower value 1.01 | S. cerevisiae deletion strains, locus YNR049C, strain mso1, stronger effect = lower value 0.974 | S. cerevisiae deletion strains, locus YNR052C, strain pop2, stronger effect = lower value 0.993 | S. cerevisiae deletion strains, locus YOL006C, strain TOP1, stronger effect = lower value 1.01 | S. cerevisiae deletion strains, locus YOL012C, strain htz1 0.907 | S. cerevisiae deletion strains, locus YOL147C, strain pex11, stronger effect = lower value 0.992 | S. cerevisiae deletion strains, locus YOR001W, strain rrp6, stronger effect = lower value 1.01 | S. cerevisiae deletion strains, locus YOR061W, strain CKA2, stronger effect = lower value 1.02 | S. cerevisiae deletion strains, locus YOR069W, strain VPS5, stronger effect = lower value 1.01 | S. cerevisiae deletion strains, locus YOR070C, strain gyp1, stronger effect = lower value 0.984 | S. cerevisiae deletion strains, locus YOR080W, strain dia2, stronger effect = lower value 0.977 | S. cerevisiae deletion strains, locus YOR083W, strain WHI5, stronger effect = lower value 0.918 | S. cerevisiae deletion strains, locus YOR106W, strain vam3, stronger effect = lower value 0.976 | S. cerevisiae deletion strains, locus YOR136W, strain idh2, stronger effect = lower value 0.994 | S. cerevisiae deletion strains, locus YOR144C, strain elg1, stronger effect = lower value 0.984 | S. cerevisiae deletion strains, locus YOR184W, strain ser1, stronger effect = lower value 0.982 | S. cerevisiae deletion strains, locus YOR231W, strain MKK1, stronger effect = lower value 1.02 | S. cerevisiae deletion strains, locus YOR265W, strain rbl2, stronger effect = lower value 1.01 | S. cerevisiae deletion strains, locus YOR270C, strain vph1, stronger effect = lower value 0.955 | S. cerevisiae deletion strains, locus YOR290C, strain snf2, stronger effect = lower value 0.964 | S. cerevisiae deletion strains, locus YOR316C, strain cot1, stronger effect = lower value 0.983 | S. cerevisiae deletion strains, locus YPL051W, strain arl3, stronger effect = lower value 0.981 | S. cerevisiae deletion strains, locus YPL055C, strain LGE1, stronger effect = lower value 1.04 | S. cerevisiae deletion strains, locus YPL078C, strain atp4, stronger effect = lower value 0.977 | S. cerevisiae deletion strains, locus YPL106C, strain sse1, stronger effect = lower value 0.95 | S. cerevisiae deletion strains, locus YPL240C, strain hsp82, stronger effect = lower value 0.992 | S. cerevisiae deletion strains, locus YPL256C, strain CLN2, stronger effect = lower value 1.03 | S. cerevisiae deletion strains, locus YPR119W, strain clb2, stronger effect = lower value 0.987 | S. cerevisiae deletion strains, locus YPR141C, strain kar3, stronger effect = lower value 0.996 | S. cerevisiae deletion strains, locus YPR163C, strain tif3, stronger effect = lower value 0.988 | S. cerevisiae deletion strains, locus YPR167C, strain met16, stronger effect = lower value 0.987 | S. cerevisiae deletion strains, strain wtn01, stronger effect = lower value 0.984 | S. cerevisiae strains, strain wild type, stronger effect = lower value 1.02
